The values that follow come from PMC7819943, “Rice protein-binding microarrays: a tool to detect cis-acting elements near promoter regions in rice”.

Over roughly 39,000 sequences, “fluorescence intensity (a.u.)” has its median near 4,300; the highest 2% begin near 39,000. The full list was thinned out, with the highest values kept by preference.

The test concerns the target T1, OsSMF1 (Oryza sativa, UniProt Q6ZLB0 1-436).
T1 sequence: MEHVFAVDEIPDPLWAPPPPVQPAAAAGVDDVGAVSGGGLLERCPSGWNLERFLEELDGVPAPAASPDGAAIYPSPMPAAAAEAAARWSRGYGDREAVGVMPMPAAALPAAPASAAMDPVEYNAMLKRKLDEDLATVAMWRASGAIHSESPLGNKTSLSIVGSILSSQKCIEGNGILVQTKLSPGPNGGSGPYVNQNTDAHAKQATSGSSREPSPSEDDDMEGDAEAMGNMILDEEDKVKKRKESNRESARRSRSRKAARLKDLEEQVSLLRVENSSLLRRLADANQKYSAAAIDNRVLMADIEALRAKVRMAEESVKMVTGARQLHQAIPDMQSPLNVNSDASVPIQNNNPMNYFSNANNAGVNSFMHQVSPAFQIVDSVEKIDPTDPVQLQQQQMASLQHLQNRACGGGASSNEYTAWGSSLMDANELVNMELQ
Description: protein-binding microarray (RPBM); PBS, 2% BSA, 51.3 ng/ul salmon testes DNA, 50 uM zinc acetate, 200 nM TF, 25 C, 1 h; high values mean tight binding. The note with it: protein: recombinant; tags: N-terminal polyhistidine and DsRed monomer fusion (pET32a); chain copies: 2; label: CyDye5-dUTP incorporated in the synthesized complementary strand; 3' TTTTT single-stranded linker to array surface; dsDNA, one strand shown. The method, boiled down:
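For the binding signal, per-feature fluorescence intensity was read in arbitrary units on an Axon 4000B scanner. Before scanning, a 2% BSA-blocked custom Agilent array made double-stranded with Cy5-dUTP was washed after 1 h at 25 °C with 200 nM protein and 50 µM zinc acetate. The proteins were Ni–NTA-purified transcription factors with N-terminal polyhistidine and DsRed fusions, expressed in E. coli BL21-CodonPlus.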
On to “GTTTTCGCTTGTACTTCACAGGCTGATCACGGTCAGTACTCGGAGTCACCTAGTGCAG”, for which the binding signal is 48700 fluorescence intensity (a.u.). On to “GAGGGGTTACGCGTTAGGCGCTGCCACGTGTATCGATCGGCGGAGTCACCTAGTGCAG”, for which the binding signal is 21900 fluorescence intensity (a.u.). The same measure for “CGAGGATTTGAGATCTGAGATGGCACGGACACTAGACAACCGGAGTCACCTAGTGCAG”: 3440 fluorescence intensity (a.u.); for “GGGAACATTGTGTGCCAAAATTGACTCACGAATATACAAGCGGAGTCACCTAGTGCAG”: 3340 fluorescence intensity (a.u.). Regarding “TTCTTTGGTGGGTGCCACGTAGGAGAAACCCAGCAGGAGTCGGAGTCACCTAGTGCAG”, the binding signal was 12000 fluorescence intensity (a.u.). For “TATTTCTTCACCTTTAGTCATGTCACCTCTCACTTCACACCGGAGTCACCTAGTGCAG” the value was 5120 fluorescence intensity (a.u.); for “CACCCAAGAACCGGTGGTATTCTTTGGACACGAGAACTTTCGGAGTCACCTAGTGCAG”, 39100 fluorescence intensity (a.u.). For “TAAACTTCGGTGGCATGTCATCATCTTCAAACTCATCTTTCGGAGTCACCTAGTGCAG” the value was 4670 fluorescence intensity (a.u.); for “CTTCTTCGGGCCTTCTTTCAGAACTTTGGGTGGGCCTCACCGGAGTCACCTAGTGCAG”, 64300 fluorescence intensity (a.u.).

As for “CTTTCTTTCTTTCTTTGTGCCCAACTCTGACACGACTCACCGGAGTCACCTAGTGCAG”, the binding signal is 5180 fluorescence intensity (a.u.).

Turning to “ACTCCCCTCCCCGCCACGTCGCCATTCTTCCCGCTCCTGACGGAGTCACCTAGTGCAG”, the binding signal is 11800 fluorescence intensity (a.u.).

For “ATTCGGTGGGTTGAGGCAGTGATGTGGTGAGAGGAGAAAGCGGAGTCACCTAGTGCAG”, the binding signal was 3440 fluorescence intensity (a.u.). For “GAGCCACGGTGGAAGGGTATAATCGTAATTTCGCGTATGGCGGAGTCACCTAGTGCAG” the value was 3370 fluorescence intensity (a.u.).

With “CGTCCCTTGGACGTCATCTTCTCCTCACGTGCATTGCCTCCGGAGTCACCTAGTGCAG”, the binding signal is 4360 fluorescence intensity (a.u.). “ACTTTCACAAAACTATACACATATCACTTTTCAATAAATACGGAGTCACCTAGTGCAG”: the binding signal is 19900 fluorescence intensity (a.u.). The same measure for “GTGGCGCGCGCGCGCACGCACGCTGGGCGACACGCCACGCCGGAGTCACCTAGTGCAG”: 4530 fluorescence intensity (a.u.); for “ACAGACTTGTTTAAGTTACAAGACGATACTATAAGAATTTCGGAGTCACCTAGTGCAG”: 41100 fluorescence intensity (a.u.); for “GATGATGATGATGATGATGATGAGAAGGTGGTGCCGCCGCCGGAGTCACCTAGTGCAG”: 4280 fluorescence intensity (a.u.). For “CATCAAACAACCAGTTTCTTAGGATGTCTTTTAACCGTGACGGAGTCACCTAGTGCAG” the value was 23200 fluorescence intensity (a.u.); for “CTGAGCTGCCACCTCCGCCGCCGCCAGCATGATGGCCTTGCGGAGTCACCTAGTGCAG”, 42500 fluorescence intensity (a.u.); for “AGCTTCGGAGGCTGTACACGTAATGTGGTCGCTTGTTTGTCGGAGTCACCTAGTGCAG”, 9220 fluorescence intensity (a.u.).

Turning to “CGGTCGACCCACCGTCTGCCACGTCAGCTTGCCGCCCACCCGGAGTCACCTAGTGCAG”, the binding signal is 22800 fluorescence intensity (a.u.). For “TGCAGGGGCGCAGCACGGGAGGGTGCTTGACGCATACAAGCGGAGTCACCTAGTGCAG” the value was 4030 fluorescence intensity (a.u.); for “GCAGACGGCGCGGTCGACCCACCGTCTGCCACGTCAGCTTCGGAGTCACCTAGTGCAG”, 37200 fluorescence intensity (a.u.); for “TTCTCCCTCTACTATTGCTGACGCCACCAACGCCCATGTGCGGAGTCACCTAGTGCAG”, 13500 fluorescence intensity (a.u.). For “ACCATCCGAGCTGTCAAGATCCGACGTGGGTTGTGAAGGCCGGAGTCACCTAGTGCAG” the value was 8700 fluorescence intensity (a.u.); for “ACTCCGGTTTTATCCGACGTGGCAGCTGACTCAGCATGGGCGGAGTCACCTAGTGCAG”, 44300 fluorescence intensity (a.u.); for “AAACTGAAGGGTATTTTCACAAAATTTCCTTTTCTTTCTCCGGAGTCACCTAGTGCAG”, 6620 fluorescence intensity (a.u.). The same measure for “TTAATACAAATCCGTTGCATCACACGAGTCATATGCTAGTCGGAGTCACCTAGTGCAG”: 5010 fluorescence intensity (a.u.); for “AGTAGTATTGGCTTGGGGTGTTGCCACGTCATCACCTGGTCGGAGTCACCTAGTGCAG”: 55000 fluorescence intensity (a.u.). For the sequence “TCTTCCCGCTCGCCACGTCAGCGCCATGTGAGCAAAACTACGGAGTCACCTAGTGCAG”, the binding signal was 15500 fluorescence intensity (a.u.). The same measure for “GGCTTAAGTCAAGCTAATTTTAGATATTTATTATTTTGTGCGGAGTCACCTAGTGCAG”: 3900 fluorescence intensity (a.u.); for “TGCATAAGTGTCCGTACCAGTACGGTCAGAGTGACATATGCGGAGTCACCTAGTGCAG”: 3770 fluorescence intensity (a.u.); for “TACTTTATTTTGATTTTCGTGGGAGGTGACGTGGGCGCTTCGGAGTCACCTAGTGCAG”: 19300 fluorescence intensity (a.u.). For “AGCTAGAACGCACAGACTTTAGGCTTTAGGTACGATGATGCGGAGTCACCTAGTGCAG” the value was 43300 fluorescence intensity (a.u.); for “ACATGTGGGTCCTGTTGACATGTAGGTGCCACCTTGGCATCGGAGTCACCTAGTGCAG”, 4440 fluorescence intensity (a.u.); for “GCCAGCTGCCACGTGGGACAAAATCGGGGTCAAAACCACCCGGAGTCACCTAGTGCAG”, 12700 fluorescence intensity (a.u.). In the case of “TACCACTATCGGAAGTTTTGGTTGTGACGTCCACAATTCCCGGAGTCACCTAGTGCAG”, the binding signal was 3760 fluorescence intensity (a.u.). For “CAGACGGATTATGTAATTTGTTTTATTATTAATTAGTCTACGGAGTCACCTAGTGCAG” the value was 3890 fluorescence intensity (a.u.).

As for “CCTGAGGAGGGAAGGGTCGATGTGGAGGAGCGGCGGCGACCGGAGTCACCTAGTGCAG”, the binding signal is 3500 fluorescence intensity (a.u.). For “TTTATTAATATATATATATATATATATATATATATATATACGGAGTCACCTAGTGCAG” the value was 7400 fluorescence intensity (a.u.). The same measure for “GCGTGGTGCGTATCGTGCTCATCGCATCGGCCTCCGTATACGGAGTCACCTAGTGCAG”: 40000 fluorescence intensity (a.u.). “CCTACACTGAAGTTAAGCAGATCTTCCAGGCCTCGTGTTTCGGAGTCACCTAGTGCAG”: the binding signal is 43800 fluorescence intensity (a.u.). With “TGGGCGAGGAAGATATGAGTGTGAAAGGATGGAGGGCCCACGGAGTCACCTAGTGCAG”, the binding signal was 32900 fluorescence intensity (a.u.). The same measure for “TCTCTCTCACTCTTCTCTTGCAGGCCTGCGTGGCATACTACGGAGTCACCTAGTGCAG”: 7430 fluorescence intensity (a.u.).
